Assay outcomes deposited in PubChem BioAssay by National Center for Advancing Translational Sciences (NCATS).
An excerpt weighted towards active compounds, which were near 7.6% of everything screened.
KB-V1 cytotox: kills drug-selected multidrug resistant KB-V1 cells. 3.4% of 400,000 active. Potency, µM (series often up to 46.1 µM), usual class: cytotoxic. KB-V1 MDR cells viability, CellTiter-Glo, 72 h; further: potency means the concentration at half of the fitted maximal effect; on the % scale 0 is the no-effect control and ±100 the full control effect; nearly all actives have a fitted effect of over 60% in size
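qHTS viability screen in drug-selected KB-V1 MDR cells: 72 h compound treatment at 37 degrees C, ATP luminescence end point.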
SW480 rerep: inducers of DNA re-replication in SW480 colon cancer cells; AID 624297; Potency, µM (doses to about 46.1 µM), for the others: at the top dose re-replication activation, hits mostly activators; 1.8% of 340,000 active; SW480 DNA re-replication, Hoechst DNA content imaging, 48 h; further: potency means the concentration at half of the fitted maximal effect; % of control where 0% means no effect; nearly all actives have a fitted effect of over 55% in size
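250 cells/well; 23 nL cpd via pin tool; 48 hr, 37 C, 5% CO2; Hoechst 40 min; imager read of total nuclear intensity, ex 405/em 500-530 nm.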
KB-3-1 cytotox: kills parental KB-3-1 adenocarcinoma cells | KB-3-1 viability, CellTiter-Glo ATP luminescence, 72 h | Potency, µM (top dose mostly 46.1 µM), hits mostly cytotoxic | 1.4% of 400,000 active; further: potency means the concentration at half of the fitted maximal effect; on the % scale 0 is the no-effect control and ±100 the full control effect; nearly all actives have a fitted effect of over 60% in size
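Parental KB-3-1 viability, qHTS format: 72 h compound exposure, 37 °C; CellTiter-Glo; media-only wells and DMSO plates as controls; concentration-effect fits on corrected data.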
KCNH2 WT inh: inhibitors of human wildtype KCNH2 potassium channel | Q12809 | U2OS, BacMam KCNH2, thallium flux FluxOr; hits give low values | activity change, % at 1.84 µM | 0.37% of 340,000 active | AID 720551;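 active means maximum activity change below -70%; inconclusive means maximum activity change between -70% and -50%; inactive means maximum activity change above -50%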; further: on the % scale 0 is the no-effect control and ±100 the full control effect
Target sequence (Q12809 whole entry, looked up): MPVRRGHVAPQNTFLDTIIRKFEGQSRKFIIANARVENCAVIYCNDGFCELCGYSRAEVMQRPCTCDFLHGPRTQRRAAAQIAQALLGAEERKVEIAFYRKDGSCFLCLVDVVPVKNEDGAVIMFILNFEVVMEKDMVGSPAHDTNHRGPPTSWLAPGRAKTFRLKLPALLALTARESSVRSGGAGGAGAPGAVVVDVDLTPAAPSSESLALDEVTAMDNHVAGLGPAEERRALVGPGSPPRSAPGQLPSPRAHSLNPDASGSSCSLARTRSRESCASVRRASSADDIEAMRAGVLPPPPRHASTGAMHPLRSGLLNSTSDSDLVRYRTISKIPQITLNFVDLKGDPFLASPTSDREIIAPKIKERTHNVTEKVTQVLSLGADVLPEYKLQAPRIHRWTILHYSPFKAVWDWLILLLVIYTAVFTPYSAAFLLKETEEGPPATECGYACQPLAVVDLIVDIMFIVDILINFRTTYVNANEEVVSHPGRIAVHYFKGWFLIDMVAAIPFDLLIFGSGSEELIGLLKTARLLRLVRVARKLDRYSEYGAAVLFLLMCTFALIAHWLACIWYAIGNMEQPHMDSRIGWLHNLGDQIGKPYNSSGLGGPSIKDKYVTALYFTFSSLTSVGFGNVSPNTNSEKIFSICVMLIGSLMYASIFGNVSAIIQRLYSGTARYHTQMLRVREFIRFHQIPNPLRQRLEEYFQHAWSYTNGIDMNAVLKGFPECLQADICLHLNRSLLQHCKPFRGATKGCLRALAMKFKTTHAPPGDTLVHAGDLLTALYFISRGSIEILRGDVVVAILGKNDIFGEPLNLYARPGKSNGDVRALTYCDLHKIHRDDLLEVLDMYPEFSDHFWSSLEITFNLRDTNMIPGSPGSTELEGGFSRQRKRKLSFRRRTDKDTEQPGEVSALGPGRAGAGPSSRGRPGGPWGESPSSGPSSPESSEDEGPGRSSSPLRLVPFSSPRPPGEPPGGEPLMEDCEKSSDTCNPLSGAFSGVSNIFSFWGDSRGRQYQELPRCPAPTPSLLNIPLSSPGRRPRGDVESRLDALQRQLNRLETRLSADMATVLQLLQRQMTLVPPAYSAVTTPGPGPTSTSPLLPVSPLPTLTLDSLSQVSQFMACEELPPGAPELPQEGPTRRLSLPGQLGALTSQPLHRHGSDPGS
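U2OS cells were transduced with wild-type KCNH2 virus (2.03 x 10^8 / mL) for 4 h at room temperature, then cultured overnight at 37 C. Thallium flux was read with FluxOr dye. Rate constants were normalized to DMSO controls.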
KCNH2 3.1 inh: inhibitors of human KCNH2 3.1 potassium channel isoform; AID 720553; 0.95% of 340,000 active; activity change, % (tested at about 1.8 µM); U2OS KCNH2 3.1, thallium flux FluxOr; hits give low values;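 active means maximum activity change below -70%; inconclusive means maximum activity change from -70% to -50%; inactive means maximum activity change above -50%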;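 further: thallium influx rate constant from kinetic fluorescence after stimulation buffer; on the % scale 0 is the no-effect control and ±100 the full control effect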
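Measured as rate of thallium-driven FluxOr signal in transduced U2OS cells carrying the 3.1 channel, read kinetically for 2 min upon stimulation; values are rate constants scaled to DMSO control wells.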
MCF10A rereplic: inducers of DNA re-replication in MCF 10A breast cells; MCF 10A DNA re-replication, Hoechst nuclear intensity, 48 h; Potency, µM (series often up to 46.1 µM), for inactives: at the top dose activity, positive = re-replication, usual class: activators; 2.9% of 350,000 active; further: potency means the concentration at half of the fitted maximal effect; % of control where 0% means no effect; nearly all actives have a fitted effect of over 50% in size
The depositor's hits bear a star; i = inactive; ? = inconclusive; . = not tested or not shown; ! = not active in a repeat; [ ] = remark or other dose. Unless noted, the call rests on the fitted dose curve; in most records, active means well fitted curve in the direction sought with a large enough effect; inconclusive means small, poorly fitted or top-dose-only effect, or another doubt; inactive means no such curve, though single readings can be large; an effect the other way counts as inactive or inconclusive.

SMILES	KB-V1 cytotox	SW480 rerep	KB-3-1 cytotox	KCNH2 WT inh	KCNH2 3.1 inh	MCF10A rereplic
Cc1ccc(S(=O)(=O)N(Cc2cc3ccccc3[nH]c2=O)c2cccc(C)c2)cc1	?	4.11µM*	i	-14.7	-25.3	?
Cn1ncc([N+](=O)[O-])c1C(=O)Nc1ccccc1Cl	?	1.3%	i	-5.1	-0.7	1.5%
O=C(N[C@H]1CCC(=O)N(CCSc2ccc(Br)cc2)CC1)OCc1ccccc1	20.6µM*!	3.1%	?	11.0	-35.5	3.9%
CC(C)[C@H](NC(=O)c1ccc(F)cc1)C(=O)NC1=NCCS1	i	-1.5%	i	?	10.1	1.5%
Cc1cc(/C=N/NC(=O)c2ccoc2C)cc(C)c1O	i	.	i	0.6	6.7	.
Cc1cc(C(=O)NNC(=O)Nc2ccc(Cl)cc2)no1	i	-12.2%	i	-10.0	-2.1	3.8%
CC(C)(C)C(=O)OCc1nc(-c2ccc(C(F)(F)F)cc2)cs1	i	-3.5%	i	12.5	-92.6*	0.4%
C[N+](C)(C)c1ccc(/C=C/c2ccnc3ccccc23)cc1	?	.	18.4µM*	.	.	.
Cc1ccc2cc(CN(C)S(C)(=O)=O)c(=O)[nH]c2c1	i	9.2%	i	-2.0	3.1	2.4%
CC1=CN2C(=N)/C(=C/c3cn(CCCOc4ccccc4C)c4ccccc34)C(=O)N=C2S1	i	14.6µM*	i	9.8	-18.9	21.6%
N#Cc1c(NC(=O)CSc2ncc(-c3ccccc3)n2CC2CCCO2)sc2c1CCCC2 (stereo unspecified)	3.26µM*	4.6%	?	-5.4	0.3	?
Cc1ccc(N=C2SC(C(=O)Nc3ccc(OC(F)(F)F)cc3)C(N)=C2C(=O)Nc2c(C)cc(C)cc2C)cc1 (stereo unspecified)	?	12.1%	?	-6.4	-10.6	3.66µM*
O=C1C=C(N2CCOCC2)c2ccccc2C1=O	?	2.91µM*	?	0.1	3.7	?
CCc1c(C)nc(N2CCN(c3ccccc3F)CC2)[nH]c1=O	i	-2.6%	i	-1.9	10.8	-3.8%
COc1ccc(C(CNC(=O)Cc2ccc(-c3ccccc3)cc2)N(C)C)cc1 (stereo unspecified)	i	18.4µM*	i	17.0	7.8	?
CN(C)c1ccc(/C=C/c2sc3ccccc3[n+]2Cc2ccccc2)cc1	?	.	i	.	.	.
CCOc1ccc(S(=O)(=O)N2CCc3ccccc3C2)cc1	i	-1.2%[9.22 µM]	i	-3.1	-7.4	1.4%
O=C(O)CN(CCN(CC(=O)O)CC(=O)O)CCN(CC(=O)O)CC(=O)O	.	23.7µM*!	.	.	.	-7.7%[0.169 µM]
COc1ccc(/C=C2\Sc3ccc(C(=O)N4CCOCC4)cc3N(C)C2=O)cc1	i	-8.2%	i	-15.5	-1.3	?
N#Cc1c(NC(=O)CSc2nc3ccccc3s2)sc2c1CCCC2	16.4µM*	-11.2%	i	-20.7	-6.0	?
CCCSc1ncc(Cl)c(C(=O)Nc2sc3c(c2C(=O)NCCCOC)CCCC3)n1	i	.	?	.	.	.
Cc1ccc(NNC(=O)c2ccno2)cc1Cl	i	5.9%	i	-3.0	-17.2	13.4%
COc1ccc(/C=C2\C(=O)c3ccccc3OC2c2ccccc2)cc1 (stereo unspecified)	7.31µM*	?	?	-7.2	-5.7	10.3µM*
COc1ccc(Cl)cc1NC(=O)C(C)Sc1nnc(C2CC2)n1C1CC1 (stereo unspecified)	18.4µM*	-3.2%	i	-7.4	4.9	1.8%
CN=c1sc2c(n1C)C(=O)c1ccccc1C2=O	?	13µM*	?	6.0	-10.8	8.2µM*
SMILES	KB-V1 cytotox	SW480 rerep	KB-3-1 cytotox	KCNH2 WT inh	KCNH2 3.1 inh	MCF10A rereplic
CC(C)COC(=O)C1C(=O)CC(C)(O)C(C(=O)OCC(C)C)C1c1cccnc1 (stereo unspecified)	16.4µM*	-7.6%	i	3.1	-12.8	-1.4%
CC1CCN(C(=O)CN(c2cccc(F)c2)S(C)(=O)=O)CC1	i	-66.7%	i	8.5	-1.4	?
O=C(NCc1ccco1)c1cc([N+](=O)[O-])ccc1N1CCCCC1	i	3.0%	i	7.5	11.6	?
COc1ccc(-c2csc3nc(-c4ccccc4OC)oc(=O)c23)cc1	i	16.4µM*	i	-16.6	.	20.6µM*
CNc1nc(C)c(C(=O)OCC(=O)OC)s1	i	-5.4%	i	3.6	6.0	-0.3%
C/C=C1\NC(=O)[C@H](CC(N)=O)N(C)C(=O)C([C@@H](C)O)NC(=O)C(CCCc2ccc(OC)cc2)NC(=O)[C@H](C(C)C)NC(=O)/C(=C\C)NC(=O)[C@H](O)[C@@H](C[C@@H](O)CCCCCCC)NC(=O)[C@H](C)NC(=O)CN(C)C(=O)[C@H](CCC(N)=O)NC1=O (stereo partly specified)	i	?	16.4µM*	-1.1	-36.2	18.4µM*
CCOc1ccc(CCN2C(=O)c3ccc(C(=O)O)cc3C2=O)cc1OCC	i	-13.3%	i	-4.6	-21.6	8.3%
CCN(CCNC(=O)C1CCN(Cc2nc(-c3cccc(Cl)c3)oc2C)CC1)c1ccccc1	2.59µM*	?	?	-30.3	-18.8	?
CCOC(=O)/C(=N\Nc1cc(Cl)ccc1Cl)N1CCOCC1	i	?	i	5.3	8.1	5.0%
CC(C)COP(=O)(OCC(C)C)C(Nc1ccccc1)c1ccc2c(c1)OCO2 (stereo unspecified)	6.51µM*	?	?	-9.1	-31.5	?
COc1cc(OC)c(CN2CCC(Cc3ccccc3)CC2)cc1Br	i	19.2%	?	0.4	-22.1	11.6µM*
Cn1c(SCC(=O)Nc2ccccc2-c2ccccc2)nnc1-c1ccco1	18.4µM*	?	i	1.0	3.4	9.6%
CCCn1c2ccccc2c2cnn(CC(=O)N3CCOCC3)c(=O)c21	i	9.3%	i	10.9	-16.1	-9.1%
Cc1c(N/C(=N/S(=O)(=O)c2ccc(Cl)cc2)c2ccccc2)c(=O)n(-c2ccccc2)n1C	.	-4.3%	.	.	.	2.6%
Cc1cc(C)n2nc(CC#N)c(C#N)c2n1	?	1.6%	i	-3.8	-9.6	0.9%
Cn1cc([N+](=O)[O-])c(C(=O)Nc2cc(Oc3ccccc3)cc([N+](=O)[O-])c2)n1	?	4.11µM*	?	-4.6	-8.5	2.91µM*
O=C(c1ccco1)N1N=C(c2ccco2)CC1c1ccc(Cl)cc1Cl (stereo unspecified)	i	?	?	-2.4	-7.9	23.1µM*
Cn1cnc2c1c(=O)n(Cc1ccc(Cl)cc1Cl)c(=O)n2C	i	-9.7%	i	-0.5	-4.3	?
Cc1ccc(C(=O)Oc2ccc(-c3nnco3)cc2)o1	i	-522.5%	i	-9.4	-11.1	-3.2%
Cc1ccc(C(=O)N/C(=C\c2cccs2)C(=O)N2CCCCCC2)cc1	i	1.1%	i	1.3	1.5	-2.0%
CC(OC(=O)c1cc(Br)ccc1O)C(=O)NC1(C#N)CCCCC1 (stereo unspecified)	?	-1.7%	i	-16.4	13.0	9.8%
